PAD4 FP inh: PAD4 (human) enzyme inhibition; Q9UM07; recombinant PAD4, RCA probe fluorescence polarization; inhibition, % at 6.36 µM; hit rate 0.41% among 330,000; AID 485272;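 active = percent inhibition above a cutoff equal to the mean of all tested compounds plus 3 SD, cut at about 15% in these data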;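 note: 0% = PAD4 with RCA probe and DMSO and 100% = probe without PAD4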
GSTO1 inh: blocks human GSTO1 in RBBP9 counter-screen; P78417; recombinant GSTO1, activity-based probe fluorescence polarization; inhibition, % at 5.96 µM; hit rate 1.1% among 300,000;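 active = inhibition above the campaign mean inhibition plus 3 SD, cut at about 35% in these data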;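 note: 0% = GSTO1-1 with DMSO and 100% = wells lacking GSTO1-1 enzyme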
Target sequence (P78417 whole entry, looked up): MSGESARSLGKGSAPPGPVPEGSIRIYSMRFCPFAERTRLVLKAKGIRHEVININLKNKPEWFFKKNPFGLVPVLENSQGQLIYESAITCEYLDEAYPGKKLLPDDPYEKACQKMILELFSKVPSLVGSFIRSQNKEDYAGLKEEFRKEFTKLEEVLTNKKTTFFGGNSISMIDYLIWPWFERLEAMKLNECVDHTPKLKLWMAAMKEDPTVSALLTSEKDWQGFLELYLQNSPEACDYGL
LYPLA1 inh: blocks human lysophospholipase 1, a PME1 counter-screen; hit rate 0.16% among 320,000; O75608; inhibition, % at 5.9 µM; recombinant LYPLA1, FP-Rh probe fluorescence polarization;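 active = inhibition above the mean of all tested compounds plus 3 SD, set per campaign, cut at about 14% in these data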;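 note: inhibitors block serine hydrolase probe labeling of LYPLA1 so polarization falls; 0% = enzyme with DMSO and 100% = wells lacking LYPLA1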
Target sequence (O75608 whole entry, looked up): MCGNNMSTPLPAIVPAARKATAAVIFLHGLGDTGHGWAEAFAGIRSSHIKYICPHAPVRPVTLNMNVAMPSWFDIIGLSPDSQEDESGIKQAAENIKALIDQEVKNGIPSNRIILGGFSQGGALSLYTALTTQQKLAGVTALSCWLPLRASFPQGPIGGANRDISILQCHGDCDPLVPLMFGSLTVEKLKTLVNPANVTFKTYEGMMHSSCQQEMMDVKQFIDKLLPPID
PME-1 primary: blocks human protein phosphatase methylesterase 1 | Q9Y570 | recombinant PME-1, FP-Rh probe fluorescence polarization | inhibition, % at 5.9 µM | hit rate 0.53% among 320,000;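 active = inhibition above the campaign mean of all compounds plus 3 SD, cut at about 26% in these data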;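 note: competitive labeling of PME-1 active site by serine hydrolase directed probe; 0% = PME-1 with DMSO and 100% = wells lacking PME-1 enzyme; inhibitors block probe labeling so polarization falls and inhibition rises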
LYPLA2 counter: blocks human lysophospholipase 2, a PME1 counter-screen; O95372; recombinant LYPLA2, FP-Rh probe fluorescence polarization; inhibition, % at 5.9 µM; hit rate 0.38% among 320,000; AID 2177;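 active = inhibition above the screen-wide mean plus 3 SD, limit set per campaign, cut at about 26% in these data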;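 note: 0% = LYPLA2 with DMSO and 100% = wells lacking LYPLA2 enzyme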
Target sequence (O95372 whole entry, looked up): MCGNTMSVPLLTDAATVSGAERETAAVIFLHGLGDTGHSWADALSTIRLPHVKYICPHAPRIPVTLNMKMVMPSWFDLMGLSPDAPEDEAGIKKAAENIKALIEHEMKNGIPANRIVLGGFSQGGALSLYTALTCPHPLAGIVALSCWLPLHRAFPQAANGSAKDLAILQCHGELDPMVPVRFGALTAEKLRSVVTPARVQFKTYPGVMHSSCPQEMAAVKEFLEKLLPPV
Fam108B inh: blocks mouse Fam108B hydrolase in RBBP9 counter-screen; hit rate 0.33% among 300,000; recombinant Fam108B, FP-Rh probe fluorescence polarization; AID 1947; inhibition, % at 9.51 µM;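 active = inhibition above the screen mean inhibition plus 3 SD, computed separately per campaign, cut at about 18% in these data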;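 note: inhibitors lower polarization as less probe binds the enzyme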
LYPLA2 conf: counter-screen for PME1 inhibitors: confirmation of human LYPLA2 inhibitors; shares compounds with LYPLA2 counter; recombinant LYPLA2, FP-Rh probe fluorescence polarization; inhibition, % at 5.9 µM; hit rate 72% among 1,100; AID 2232;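 active = mean inhibition across replicates above the hit cutoff set in the primary screen, cut at about 26% in these data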;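 note: blocked labeling of the enzyme by serine hydrolase FP-Rh probe lowers polarization; 0% = enzyme with DMSO and 100% = wells lacking LYPLA2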
LYPLA2 gel ABPP: blocks human acyl-protein thioesterase 2 in gel ABPP; shares compounds with LYPLA2 counter; inhibition, % at 20 µM; AID 652029; rhLYPLA2 in mouse brain proteome, gel ABPP FP-Rh; hit rate 30% among 150;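 active = inhibition of LYPLA2 enzyme probe labeling above about 50%, limit read from the data; inactive = inhibition below that limit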;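 note: loss of FP-Rh probe labeling of the LYPLA2 gel band measured as band density; 0% = DMSO only control band and 100% = blank gel background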
PAD4 confirm: confirmation of human PAD4 inhibitors; recombinant PAD4, RCA probe fluorescence polarization; hit rate 28% among 1,200; inhibition, % at 6.36 µM; shares compounds with PAD4 FP inh;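 active = mean inhibition across replicates above the hit cutoff set by the earlier primary screen, cut at about 15% in these data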;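 note: inhibitors block active-site labeling by the probe so polarization falls; 0% = PAD4 with probe and DMSO and 100% = probe without PAD4 enzyme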
Active calls of the source: *; . = not tested or not shown. Shown are actives, neighbours in structure and some others; about 1.8% of the full set was active somewhere.

SMILES | PAD4 FP inh | GSTO1 inh | LYPLA1 inh | PME-1 primary | LYPLA2 counter | Fam108B inh | LYPLA2 conf | PAD4 confirm | others
CC(=O)N1CC[n+]2c(-c3ccc(Cl)cc3)csc21 | 22* | 7 | -3 | 0 | 4 | 2 | . | 6
CCC(=O)Oc1ccc(-c2cnc3ccccc3n2)cc1 | 20* | 0 | -3 | -3 | 2 | 5 | . | 9
Nc1c(C(=O)O)ccc2c1C(=O)c1ccccc1C2=O | -12 | -12 | 3 | 6 | 4 | -1 | . | .
COc1cccc(-c2cc(C(=O)Nc3c(C)nn(Cc4ccccc4C)c3C)no2)c1 | -3 | -5 | 6 | -3 | 45* | -1 | 48* | .
COc1cc(C(=O)N2CCN(C(=O)c3ccccc3)CC2)cc(OC)c1OC | 5 | 1 | 0 | 3 | -5 | 0 | . | .
COc1ccc(N2CCN(C(=O)c3ccc(N4C(=O)NC5CC4(C)Oc4ccccc45)cc3)CC2)cc1 (stereo unspecified) | 6 | -2 | 0 | -2 | 34* | 1 | 39* | .
CSc1nc2ccc3nc(NC(=O)c4ccc(C)cc4)sc3c2s1 | -6 | 0 | -2 | -5 | -6 | -12 | . | .
CCOc1ccc(NC(=S)Nc2ccc(OCC)cc2)cc1 | -12 | 1 | -2 | -7 | -1 | -5 | . | .
O=C(c1ccco1)N1CCN(C(=S)Nc2ccc(F)c(Cl)c2)CC1 | -7 | -2 | 2 | -1 | 66* | 4 | 68* | . | LYPLA2 gel ABPP=47
Cc1nn(-c2ccccc2C(=O)O)c(=O)c2ccccc12 | -6 | 7 | 3 | -7 | -1 | -2 | . | .
CCOC(=O)c1ccc(NC(=O)CSc2nc(=O)n(CCN3CCOCC3)c3c2CCC3)cc1 | 17* | 0 | -1 | 1 | -8 | 1 | . | 8
CCOc1ccc(C(=O)NC(=S)Nc2ccccc2OC)cc1[N+](=O)[O-] | 0 | 0 | 5 | -7 | 5 | 6 | . | .
CCCCS(=O)(=O)N1CCN(S(=O)(=O)c2cccs2)CC1 | 1 | 0 | -2 | 0 | 3 | 1 | . | .
COc1ccc(NC2CC(=O)N(c3ccccc3)C2=O)cc1 (stereo unspecified) | 5 | -1 | -2 | -4 | 8 | 8 | . | .
O=C(c1ccc(S(=O)(=O)N2CCCC2)cc1)N1CCC(CN2C(=O)c3cccc4cccc(c34)C2=O)CC1 | -2 | -16 | 5 | -4 | 27* | -4 | 16 | .
CS(=O)(=O)N(CC(=O)O)c1cc(C(F)(F)F)ccc1Cl | 1 | 1 | 1 | 2 | 2 | 7 | . | .
CC(=O)c1cccc(NC(=O)CSC(=O)c2ccccc2)c1 | 15* | 3 | 4 | 9 | 8 | -1 | . | 18*
CCOC(=O)CN(C(=O)COc1nc(-c2ccccc2)cc(C)c1C#N)c1ccccc1C | 20* | -1 | 2 | 5 | 4 | -5 | . | -8
O=C(CN1CCN(C/C=C/c2ccccc2)CC1)Nc1cc([N+](=O)[O-])ccc1Cl | -4 | 4 | 22* | 4 | 31* | 1 | 29* | .
CCN(CC)CCn1c2c(c(SCC(=O)Nc3nc4ccccc4s3)nc1=O)CCC2 | 17* | 10 | 0 | 2 | 1 | -2 | . | 14
CC(C)CNc1nnnc2c1sc1nc(N3CCOCC3)c3c(c12)CC(C)(C)SC3 | 27* | -6 | -3 | 20 | -4 | -7 | . | 12
CCOC(=O)C1CCN(C2=NC(=O)/C(=C/c3ccc(Cl)cc3)S2)CC1 | 6 | 4 | 4 | 4 | 31* | -2 | 35* | .
Cc1c(O)ccc2c(CN3CCN(C/C=C/c4ccccc4)CC3)cc(=O)oc12 | -2 | 3 | 11 | 2 | 17 | -4 | . | .
COc1cc(/C=C(/C#N)c2ccccc2)ccc1Oc1ccc([N+](=O)[O-])cn1 | 0 | -11 | -6 | 1 | 31* | -3 | 31* | .
CCCCCN1N=C(C)CC1=O | 22* | 30 | -4 | -5 | -4 | -2 | . | -1
SMILES | PAD4 FP inh | GSTO1 inh | LYPLA1 inh | PME-1 primary | LYPLA2 counter | Fam108B inh | LYPLA2 conf | PAD4 confirm | others
COC1=C(Nc2ccc(OC)cc2)C(=O)c2ccccc2C1=O | -15 | 17 | 5 | 11 | 13 | 5 | . | .
COc1ccc(OCC(=O)N2c3ccccc3CC2C)c([N+](=O)[O-])c1 (stereo unspecified) | -5 | . | . | . | . | . | . | .
NC(=O)c1oc2ccccc2c1NC(=O)C1CC(=O)N(c2ccccc2)C1 (stereo unspecified) | 18* | 7 | 1 | 6 | 9 | 0 | . | 27*
O=C(c1cc(C2CC2)nn1-c1ccccc1)N1CCN(Cc2c(F)cccc2Cl)CC1 | 1 | . | -2 | -4 | 4 | . | . | .
COc1cccc(-c2cc(C(=O)Nc3c(C)nn(Cc4ccccc4)c3C)no2)c1 | -3 | -2 | 8 | 2 | 56* | 1 | 45* | .
COc1ccc(N2CCN(C(=O)c3ccc(Br)cc3)CC2)c([N+](=O)[O-])c1 | -3 | 6 | 3 | 3 | 48* | -1 | 56* | . | LYPLA2 gel ABPP=20
c1ccc(C2=NNC(=NC3CC3)SC2)cc1 | 22* | 2 | 0 | 2 | 8 | 3 | . | 1
CC1=C([N+](=O)[O-])C(c2ccc3c(c2)OCO3)N(C)C(=O)N1C (stereo unspecified) | -2 | 3 | -6 | 0 | -3 | 1 | . | .
COc1ccc(C(=O)c2nccc3cc(OC)c(OC)cc23)cc1OC | 61* | . | 9 | 22 | 26* | . | 17 | 25*
COc1ccc(/C=C2/SC(=S)N(CCCC(=O)Nc3cccc(O)c3)C2=O)cc1 | 0 | -11 | -26 | -20 | -36 | -6 | . | .
COc1ccccc1N1CCN(C(=O)CCC(=O)N2CCN(c3ccccc3OC)CC2)CC1 | -2 | -8 | 1 | -3 | -1 | 2 | . | .
CCC1C(=O)N=C(SCC(=O)Nc2ccc(C(=O)OC)cc2)NC1=O (stereo unspecified) | 16* | 0 | 2 | -1 | 2 | 0 | . | 21*
Cc1nc2sc(C(c3ccc(Cl)cc3)N3CCN(c4ccccc4F)CC3)c(O)n2n1 (stereo unspecified) | 0 | 10 | 5 | -6 | 29* | -2 | 30* | .
CCOC(=O)[C@H]1[C@H]2COc3ccc(Br)cc3[C@@H]2N2C(=O)c3cc(F)c(F)cc3NC(=O)[C@@]12C | -3 | 0 | -13 | -8 | -21 | -6 | . | .
